Screening results deposited in PubChem BioAssay by several laboratories.
Sampled rows, rich in hits. Any-hit rate of the full collection: about 12%.
WT yeast gro inh – growth inhibition of WT yeast, mitochondrial fusion screen; mitochondrial fusion phenotypic screen, WT strain; inhibition, % at 10 µM; 2.1% of 190,000 active; in the data active means inhibition above about 58%; tested in S. cerevisiae
ROMK mod – modulators of human ROMK potassium channel; Tet-inducible ROMK, thallium flux fluorescence; actives lie on both sides; B-score at 10 µM; 2% of 130,000 active; AID 1918;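 active means signal ratio slope over the read window, or its plate-corrected B-score, at least 3 SD from the plate mean, either direction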;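 further: B-score of the F/F0 ratio slope over 7 to 12 s after thallium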
Target sequence (P48048 whole entry, looked up): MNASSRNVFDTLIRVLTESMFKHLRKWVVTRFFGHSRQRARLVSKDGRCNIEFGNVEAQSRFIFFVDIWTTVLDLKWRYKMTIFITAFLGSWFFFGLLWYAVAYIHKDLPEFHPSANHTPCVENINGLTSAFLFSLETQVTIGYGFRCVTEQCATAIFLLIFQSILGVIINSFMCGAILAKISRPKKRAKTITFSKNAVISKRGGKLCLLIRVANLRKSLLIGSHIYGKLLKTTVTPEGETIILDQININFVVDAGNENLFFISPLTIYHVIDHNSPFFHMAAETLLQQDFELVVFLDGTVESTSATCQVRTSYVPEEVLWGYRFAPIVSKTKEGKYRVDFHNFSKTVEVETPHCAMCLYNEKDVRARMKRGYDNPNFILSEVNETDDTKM
Cl transport mod – KCC2 (human) Cl- transport modulation; Q9H2X9; KCC2 cells, thallium flux FluoZin-2 fluorescence; B-score of Tl+ flux slope (higher = more flux/activation; lower = inhibition) at 10 µM; 2.2% of 190,000 active; AID 1456;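 active means thallium flux slope and its plate-corrected score both differing from the plate sample mean at a set confidence after two filtering rounds, in either direction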;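 further: slope of fluorescence scaled to starting intensity during 10 to 20 s after thallium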
Lmaj promast – Leishmania major promastigote growth inhibition; Leishmania major promastigotes, resazurin fluorescence viability; inhibition, % at 10 µM; 9% of 200,000 active; in the data active means inhibition above about 50%;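 further: promastigotes grown with compound for 44 hours at 28 °C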
Calpain2 inh – calpain II (pig) inhibition; 0.37% of 220,000 active; inhibition, % at 16 µM; purified calpain II, fluorogenic peptide substrate, 30 min; AID 1236;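 active means inhibition above about 50%, limit read from the data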
Active calls of the source: *; i = inactive; nt = no result given.

SMILES	WT yeast gro inh	ROMK mod	Cl transport mod	Lmaj promast	Calpain2 inh
Cc1cc(C)n(-c2nnc3c4ccccc4n(C)c3n2)n1	nt	nt	0.063	nt	-4
O=C(Nc1cccc(S(=O)(=O)N2CCOCC2)c1)c1ccco1	nt	0.5	1.6	93*	1
Cc1cccc(OCCCC(=O)O)c1	-6	-0.5	nt	-5	-13
CCOC(=O)N1CCN(C(=O)CSc2nnc(COc3ccc(Cl)cc3)o2)CC1	-5	nt	-0.24	-7	-11
CCCNC(=O)COc1cccc(C(=O)NCc2ccccc2)c1	-5	0.17	0.33	-6	-6
Cc1cc(N2CCN(C)CC2)nc2ccc(NC(=S)N3CCCCC3)cc12	28	0.11	0.011	33	-59
Cc1ccc(NS(=O)(=O)c2cc(-c3n[nH]c(=O)c4ccccc34)ccc2C)cc1	15	0.43	-1.5	26	-57
NC(=O)Nc1ccc(C(=O)OCC(=O)NC2CCCCC2)cc1	2	0.065	0.38	-8	-1
OC(COc1ccccc1)CN1CCN(Cc2ccc3c(c2)OCO3)CC1 (stereo not given)	-7	-0.56	-2.6	85*	-20
CCCC1=[N+](CC(=O)c2ccc(Br)cc2)CCn2cccc21	nt	nt	0.23	nt	-35
Cc1occc1C(=O)Nc1nnc(C(F)(F)F)s1	14	nt	0.36	-9	-20
O=[N+]([O-])c1ccc(N/N=C/c2c[nH]c3ccccc23)c(S(=O)(=O)Nc2ccc(Cl)cc2)c1	95*	2.6	0.013	24	-16
O=C(NCCCn1ccnc1)c1cc2nc(-c3ccc(Br)cc3)cc(C(F)(F)F)n2n1	30	nt	-0.81	99*	-61
C=CCc1ccc(OCCCCN2CCC(C)CC2)c(OC)c1	11	nt	-0.86	89*	0
O=C1NC2(CCN(Cc3ccccc3)CC2)Oc2ccccc21	2	0.012	0.25	6	14
COC(=O)C1C(=O)C2=C(CC1C)NC(C)=C(C(=O)OC1CCCC1)C2c1ccc(N(C)C)cc1 (stereo not given)	57	-0.72	-0.053	59*	0
CCOC(=O)C1(CCCc2ccccc2)CCN(C(=O)c2ccoc2)CC1	15	nt	nt	30	22
Cc1ccc(Cn2c(=N)n(CC(=O)c3ccc([N+](=O)[O-])cc3)c3ccccc32)cc1	4	nt	-0.011	74*	20
O=C(NCc1ccc(Cl)cc1)c1ncn[nH]1	-4	-0.27	0.22	-2	-1
O=C(OC1CCOC1=O)c1ccc(NS(=O)(=O)c2cccs2)cc1 (stereo not given)	10	1	0.39	-5	17
CCC(C)(C)NC(=O)C(c1ccc(F)cc1)N(Cc1ccco1)C(=O)CCC(=O)Nc1ccccn1 (stereo not given)	5	nt	-0.73	11	6
COc1ccc(NC(=O)c2ccco2)cc1NC(=O)c1cccs1	-10	nt	nt	16	20
O=C(N/N=C/c1c(Cl)cccc1Cl)c1n[nH]c2c1CCCC2	75*	nt	-0.07	36	23
O=C(NCc1ccccc1)c1cccc(NC(=O)c2ccco2)c1	3	nt	-0.071	98*	2
CC1CCCN(C(=S)SCC(=O)c2cc(Br)cc(Br)c2O)C1 (stereo not given)	12	0.91	-0.68	15	-64
SMILES	WT yeast gro inh	ROMK mod	Cl transport mod	Lmaj promast	Calpain2 inh
COc1cccc(/C=N/n2c(-c3cccs3)n[nH]c2=S)c1	41	nt	24*	-8	-4
O=C(/C=C/c1ccco1)Nc1ccccc1N1CCCCC1	70*	0.51	0.2	18	28
Cn1c2ccccc2c(=O)c2c(=O)n(-c3ccccc3)c(C3CCCCC3)nc21	-4	0.76	-2.9	65*	7
Cc1nn(Cc2c(Cl)cccc2Cl)c(C)c1NC(=O)c1cnn2c(C(F)F)cc(-c3ccccc3)nc12	6	nt	0.038	67*	-15
C=C(C)COc1ccc(-c2[nH]ncc2Oc2ccccc2OC)c(O)c1	46	1.2	nt	54*	27
COc1ccc(CNc2nc3ccccc3n2CCN2CCCCC2)c(OC)c1	-24	-2.2	0.072	92*	10
COc1cc(CNc2ncnc3c2[nH]c2ccc(C)cc23)cc(OC)c1	nt	0.035	0.45	nt	-47
CCOC(=O)C1=C(C)OC(N)=C(C(=O)OCC)C1c1cccnc1 (stereo not given)	12	nt	0.14	84*	13
O=C(Nc1ccccc1)c1cc2n(n1)C(C(F)(F)F)CC(C1CC1)N2 (stereo not given)	7	-0.15	-0.63	7	15
O=C(Nc1ccccc1)/C(=C/c1ccccc1)c1ccccc1	0	nt	-0.1	98*	10
CCOc1ccccc1NC(=O)c1cccc(NC(=O)CC(c2ccccc2)c2ccccc2)c1	21	nt	1.4	22	2
C=CCSc1ncccc1C(=O)NCc1ccccc1	-3	-0.6	0.9	-5	22
O=C(Cn1c(-c2ccccn2)nc2ccccc21)N/N=C/c1cccnc1	nt	-0.79	-1.6	nt	3
CCN1C(=O)/C(=C\N(C)C)S/C1=N\S(=O)(=O)c1ccc(C)cc1	-4	0.032	-0.29	2	-6
Cc1ccccc1S(=O)(=O)c1c(C)cc(C)n(CC(C)C)c1=O	68*	-0.31	0.44	91*	30
Brc1cccc(OCCCN2CCCCCC2)c1	-8	0.074	0.37	96*	16
O=C(c1cc(F)c(F)cc1Cl)N1CCN(c2ccc([N+](=O)[O-])c3ncccc23)CC1	3	-1.6	0.19	57*	-2
CC(Nc1nc(N2CCNCC2)nc2ccccc12)c1ccccc1 (stereo not given)	23	-2.8	0.056	100*	-116
CCC(CC)c1nnc(NC(=O)C2CC(=O)N(c3ccc4c(c3)OCCO4)C2)s1 (stereo not given)	-1	nt	-1.4	-5	-8
CCc1nnc(NS(=O)(=O)c2ccc(Nc3ccc4nonc4c3[N+](=O)[O-])cc2)s1	-7	-2	0.29	-3	-50
COc1ccc(/C=C\c2nc(=O)c3ccccc3o2)cc1	50	-0.61	-0.83	84*	6
Cc1oc2c(c1C(=O)O)C(=O)c1ccccc1C2=O	-5	-0.017	0.061	100*	-22
COc1ccc(-n2c(=O)[nH]c3cc(C(=O)NCCc4ccc(Cl)cc4)ccc3c2=O)cc1OC	9	1.4	0.35	14	3
CC(C)Oc1ccc(C2CC(=O)N(c3cccc(Br)c3)C2=O)cc1 (stereo not given)	nt	nt	0.87	nt	30
CC(NC(=O)Cn1c(=O)oc2cc(S(=O)(=O)N3CCCC3)ccc21)c1ccccc1 (stereo not given)	-18	nt	-0.31	100*	3
CN(C)CCCN(C(=O)c1ccc2c(c1)CCCC2)c1nc2ccc(Cl)cc2s1	80*	nt	-0.28	79*	18
COc1ccc(NS(=O)(=O)c2cccc(NC(=O)NC3CCCCC3)c2)cc1	2	-0.87	0.28	99*	35
CCOC(=O)c1cnc2c(OC)cccc2c1NCc1cccnc1	16	-0.06	-1	19	-21
O=C(Nc1ccncc1)c1cccs1	10	1.4	nt	59*	-28
Cc1c(CC(=O)Nc2ccc(Cl)cc2)sc2ccc(Cl)cc12	nt	-0.12	0.046	nt	-31
